Assay outcomes as filed in PubChem BioAssay.
BAZ2B inh = qHTS Assay for Inhibitors of BAZ2B | AlphaScreen BAZ2B-H3K14Ac peptide displacement | Potency, µM (top dose mostly 114 µM), most hits filed as inhibitors | actives 4.4% (n = 360,000) | AID 504333, 2011; note: nearly all actives have a fitted effect of over 60% in size
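AlphaScreen displacement of biotin-H3(5-23)K14Ac peptide (50 nM final) from BAZ2B (50 nM final) in PBS pH 7.4, 0.01% Tween-20; complex preformed 30 min RT, then compounds (top 110 uM) 30 min RT, beads 20 min dark.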
G9a inh = qHTS Assay for Inhibitors of Histone Lysine Methyltransferase G9a; G9a H3K9 monomethylation, AlphaScreen, 2 h; AID 504332, 2011; actives 8.8% (n = 350,000); Histone-lysine N-methyltransferase EHMT2 (Homo sapiens), Q96KQ7; Potency, µM (titrated, usually from 102 µM), most hits filed as inhibitors; note: nearly all actives have a fitted effect of over 75% in size
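Methyltransferase reactions run at room temperature for 2 h (20 nM enzyme, 500 nM biotin-H3K9 peptide, 20 uM SAM) after a 15 min compound preincubation; product detected by AlphaScreen beads and anti-H3K9me1 antibody.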
L3MBTL1 inh = qHTS Assay for the Inhibitors of L3MBTL1 | Lethal(3)malignant brain tumor-like protein 1 (Homo sapiens), Q9Y468 | AlphaScreen L3MBTL1–H3K9me1 peptide binding | Potency, µM (highest dose often 57.1 µM), most hits filed as inhibitors | actives 0.66% (n = 230,000); note: nearly all actives have a fitted effect of over 60% in size
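First, the protein-peptide complex forms for 30 min at room temperature (L3MBTL1 50 nM, biotinylated H3K9me1 peptide 75 nM). Next, compounds are pin-transferred and incubated 30 min. Finally, AlphaScreen beads are added and read after 30 min.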
JMJD2A Tudor inh = qHTS Assay for Inhibitors of JMJD2A-Tudor Domain. AID 504339, 2011. AlphaScreen JMJD2A-Tudor / H3K4me3 peptide binding. actives 4.4% (n = 390,000). Potency, µM (titrated, usually from 114 µM), usual class: inhibitors; note: nearly all actives have a fitted effect of over 50% in size
Sfp PPTase inh = qHTS Assay for Inhibitors of Bacillus subtilis Sfp phosphopantetheinyl transferase (PPTase). 4'-phosphopantetheinyl transferase ffp (Bacillus subtilis), Q9F4F7. Biochemical Sfp PPTase activity, qHTS. Potency, µM, most hits filed as inhibitors. actives 3.5% (n = 310,000);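 note: the enzyme is Sfp with the accession as filed and its product quenches rhodamine fluorescence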
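Sfp 15 nM + cpd, 15 min RT; start w/ rhodamine-CoA 5 uM, BHQ-2-YbbR 12.5 uM (final); 50 mM Hepes pH 7.6, 10 mM MgCl2, 0.01% NP-40, 0.01% BSA; read 525/598 nm at 0 and 30 min.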
HP1b chromo inh = HTS for Inhibitors of HP1-beta Chromodomain Interactions with Methylated Histone Tails; actives 0.56% (n = 390,000); AID 540317, 2011; Chromobox protein homolog 1 (Homo sapiens), P83916; Potency, µM (highest dose often 114 µM), most hits filed as inhibitors; AlphaScreen HP1-beta / biotin-H3K9me3 peptide binding; note: nearly all actives have a fitted effect of over 70% in size
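Compound inhibition of the preformed complex between 50 nM HP1-beta and 50 nM biotinylated H3K9me3 peptide was read by AlphaScreen. Buffer was PBS pH 7.4 with 0.01% Tween-20. Incubations ran 30 min at room temperature, with 10 ug/mL donor/acceptor beads.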
Large screens that a line does not name were inactive. Compounds with a hit are over-represented: about 12% of the library has one in this group of screens. Calls come from the whole dose curve; as a rule, active = well fitted curve in the direction sought with a large enough effect; inconclusive = small, poorly fitted or top-dose-only effect, or another doubt; inactive = no such curve, though single readings can be large; an effect the other way counts as inactive or inconclusive.

c1ccc(COc2ccccc2CNC23CC4CC(CC(C4)C2)C3)cc1	Sfp PPTase inh 56.2µM
COc1ccc(NC(=O)Nc2nnc(C)s2)cc1	none (no result: L3MBTL1 inh, Sfp PPTase inh)
CCOC(=O)c1[nH]c(C)c(CCC(=O)Nc2c(C)cc(C)cc2C)c1C	none (no result: L3MBTL1 inh, Sfp PPTase inh)
CCOc1cccc2sc(N3CCN(C(=O)c4ccc5c(c4)CCCC5)CC3)nc12	G9a inh inconclusive (no result: L3MBTL1 inh, Sfp PPTase inh)
O=[N+]([O-])c1ccc(N/N=C/c2c[nH]c3ccccc23)c(S(=O)(=O)Nc2ccc(Cl)cc2)c1	BAZ2B inh 45µM, G9a inh inconclusive, JMJD2A Tudor inh 28µM, HP1b chromo inh inconclusive (no result: L3MBTL1 inh)
Cc1ccc(-c2nc(N)sc2C)cc1	BAZ2B inh inconclusive, G9a inh 50µM
CCOC(=O)C(Sc1nn(C)c(=S)s1)C(C)=O (configuration not stated)	G9a inh 18µM, Sfp PPTase inh 50µM (no result: L3MBTL1 inh)
CCCC(=O)Nc1ccc2c(c1)nc(CN1CCN(C(C)=O)CC1)n2C	G9a inh 50µM
Cc1ccccc1N1CCN(S(=O)(=O)c2nnc(NC(=O)c3ccc(C(C)C)cc3)s2)CC1	G9a inh inconclusive (no result: L3MBTL1 inh, Sfp PPTase inh)
Cc1ccc(Nc2c(-c3ccc(C)cc3)nc3c(C)cccn23)cc1	G9a inh 11µM, JMJD2A Tudor inh inconclusive, HP1b chromo inh inconclusive (no result: BAZ2B inh, L3MBTL1 inh, Sfp PPTase inh)
O=C(NNC1=NS(=O)(=O)c2ccccc21)c1ccc(Cl)cc1	none
O=C(CNC(=S)NC(=O)c1ccccc1)c1ccccc1	G9a inh inconclusive
CC(C)Cc1c2c([nH]c(=S)c1C#N)CCCC2	G9a inh 2.2µM, JMJD2A Tudor inh 56µM, Sfp PPTase inh 2µM
CCN1CCCC1CNC(=O)c1ccc(N2CCOCC2)c(NS(=O)(=O)c2ccc(OC)cc2)c1 (configuration not stated)	G9a inh 50µM (no result: L3MBTL1 inh)
CCc1c(C)sc2c1CCN(C(=O)Nc1cc(C)ccc1OC)C2c1ccc(F)cc1 (configuration not stated)	none (no result: L3MBTL1 inh, Sfp PPTase inh)
c1ccc(OCCCn2ccnc2)cc1	none (no result: G9a inh)
Nc1nc(SCC(=O)c2cccc([N+](=O)[O-])c2)n[nH]1	G9a inh 2.5µM, Sfp PPTase inh inconclusive
CCNc1nc2[nH]c(=O)c3c(c2s1)OC(N)=C(C#N)C3c1ccc(C)cc1 (configuration not stated)	BAZ2B inh inconclusive, G9a inh inconclusive, Sfp PPTase inh 45µM
Cc1ccc(NC(=O)c2nc(S(C)(=O)=O)ncc2N(Cc2ccc(C(C)(C)C)cc2)Cc2ccco2)cc1C	none (no result: L3MBTL1 inh, Sfp PPTase inh)
CCN(CC)C(=O)c1cc(-c2ccc(Cl)cc2)on1	none (no result: L3MBTL1 inh, Sfp PPTase inh)
COc1cccc(Cn2c(=O)c(CCc3ccccc3)nc3cnc(N4CCOCC4)nc32)c1	none (no result: BAZ2B inh, L3MBTL1 inh, JMJD2A Tudor inh, HP1b chromo inh)
CC(C)(C)OC(=O)Cc1nnc(-c2cc3ccccc3[nH]2)o1	none (no result: BAZ2B inh, G9a inh, L3MBTL1 inh, Sfp PPTase inh, HP1b chromo inh)
O=C1C(=O)N(CCO)C(c2ccccc2[N+](=O)[O-])/C1=C(\O)c1ccccc1 (configuration not stated)	JMJD2A Tudor inh inconclusive (no result: L3MBTL1 inh)
Cc1cc(C)nc(SCC(=O)NNS(=O)(=O)c2ccc(C#N)cc2)n1	BAZ2B inh 56µM, G9a inh 7.9µM, L3MBTL1 inh inconclusive, JMJD2A Tudor inh 45µM, HP1b chromo inh inconclusive (no result: Sfp PPTase inh)
Cc1ccc2c(c1)c1c3n2CCCN(Cc2ccccc2)C3CCC1 (configuration not stated)	BAZ2B inh 10µM, G9a inh 12.6µM, JMJD2A Tudor inh inconclusive, HP1b chromo inh inconclusive (no result: L3MBTL1 inh)
COC(=O)C(NC(=O)CCc1c(C)nc2c(-c3ccccc3)c(C)nn2c1C)C(C)C (configuration not stated)	none (no result: L3MBTL1 inh, Sfp PPTase inh)
Cc1cccc(NC(=S)N(Cc2ccc(Br)cc2)Cc2ccc(C(=O)O)cc2)c1	G9a inh inconclusive (no result: L3MBTL1 inh)
CCOc1cc(N2CCOCC2)c(OCC)cc1NC(=O)CN1CCc2ccccc2C1	BAZ2B inh 20µM, L3MBTL1 inh inconclusive, JMJD2A Tudor inh 1.4µM, Sfp PPTase inh 45µM, HP1b chromo inh inconclusive
Cc1ccc(C)c(NC(=S)Nc2ncccc2C)c1	BAZ2B inh inconclusive, G9a inh 31.6µM, JMJD2A Tudor inh 31.6µM, Sfp PPTase inh inconclusive, HP1b chromo inh inconclusive
